# In PubChem BioAssay (Tox21):
# Values joined by “and” are separate entries in the source; they are usually repeats but may differ in a detail not shown here. Equal entries are not always repeated. Records with an inconclusive call do not appear. Where a call stands in place of a potency, no number is given. More than one record can exist for a structure, and the calls need not agree. Active and inactive are the calls of the source. Unless noted, calls follow the shape of the dose curve; as a rule, active = well fitted curve in the direction sought with a large enough effect in the repeat runs; inconclusive = weak or mixed curves; inactive = no such curve, though single readings can be large; an effect the other way counts as inactive or inconclusive.
# How the values were obtained:
# [1] = qHTS assay to identify aromatase inhibitors - cell viability counter screen (AID 743084);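 also: cells stimulated with testosterone during compound exposure; nearly all actives have a fitted effect of over 55% in size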; also: potency is read from the fitted curve at half-maximal effect
# [2] = target: Aryl hydrocarbon receptor (Homo sapiens) (UniProt P35869); assay: qHTS assay to identify small molecule that activate the aryl hydrocarbon receptor (AhR) signaling pathway (AID 743085); also: nearly all actives have a fitted effect of over 15% in size; also: potency is read from the fitted curve at half-maximal effect;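 as to activation: HG2L7.5c1 human HepG2 liver cells with stably integrated DRE-driven firefly reporter; series mostly up to about 70 µM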
# Sequence of Aryl hydrocarbon receptor (Homo sapiens) (P35869 whole entry, looked up): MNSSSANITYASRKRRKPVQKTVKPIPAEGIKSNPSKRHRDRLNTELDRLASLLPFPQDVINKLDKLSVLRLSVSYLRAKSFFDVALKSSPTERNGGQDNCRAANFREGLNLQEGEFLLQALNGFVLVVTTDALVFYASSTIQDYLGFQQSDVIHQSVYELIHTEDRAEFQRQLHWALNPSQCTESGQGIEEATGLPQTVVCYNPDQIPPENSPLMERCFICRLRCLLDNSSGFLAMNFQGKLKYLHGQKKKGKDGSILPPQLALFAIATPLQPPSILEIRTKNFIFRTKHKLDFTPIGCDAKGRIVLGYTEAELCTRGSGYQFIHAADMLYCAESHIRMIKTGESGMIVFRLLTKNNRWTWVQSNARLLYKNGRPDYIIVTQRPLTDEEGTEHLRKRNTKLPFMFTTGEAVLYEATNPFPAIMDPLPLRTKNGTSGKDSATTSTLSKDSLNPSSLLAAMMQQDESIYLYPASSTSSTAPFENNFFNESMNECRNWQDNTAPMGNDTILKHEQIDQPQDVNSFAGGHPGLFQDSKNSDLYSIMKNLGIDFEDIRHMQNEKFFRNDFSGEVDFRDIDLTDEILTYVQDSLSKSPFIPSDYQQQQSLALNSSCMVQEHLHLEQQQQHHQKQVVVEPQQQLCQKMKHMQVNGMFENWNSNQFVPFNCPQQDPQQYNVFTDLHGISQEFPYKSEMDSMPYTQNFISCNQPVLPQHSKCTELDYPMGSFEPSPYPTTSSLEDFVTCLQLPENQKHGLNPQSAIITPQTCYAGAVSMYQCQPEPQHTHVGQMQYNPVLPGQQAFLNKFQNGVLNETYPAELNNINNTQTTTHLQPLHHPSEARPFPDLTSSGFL
# How it was run: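 Compounds were tested in HepG2 hepatocellular carcinoma cells harbouring a stably integrated luciferase gene under control of 20 DREs. Increased reporter signal after 24 h treatment at 37C was taken as AhR activation.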
# [3] = qHTS assay to identify small molecule that activate the aryl hydrocarbon receptor (AhR) signaling pathway - cell viability counter screen (AID 743086);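 also: HepG2 liver cells carrying the AhR DRE luciferase reporter; series mostly up to about 70 µM; nearly all actives have a fitted effect of over 45% in size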
# How it was run: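 HepG2-AhR-luc (HG2L7.5c1) cells, 4000/well, were preincubated 5 h at 37C, exposed to compound in qHTS format for 24 hr at 37C, then given CellTiter-Fluor for 30 min; viability was read as fluorescence in the reporter wells.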
# [4] = target: Peroxisome proliferator-activated receptor gamma (Homo sapiens) (UniProt P37231); assay: qHTS assay to identify small molecule agonists of the peroxisome proliferator-activated receptor gamma (PPARg) signaling pathway (AID 743094; active = well fitted activation curve with a large enough effect in the signal ratio in the repeat runs, not every such curve was filed as active; the % refers to the signal ratio)
# Sequence of Peroxisome proliferator-activated receptor gamma (Homo sapiens) (P37231 whole entry, looked up): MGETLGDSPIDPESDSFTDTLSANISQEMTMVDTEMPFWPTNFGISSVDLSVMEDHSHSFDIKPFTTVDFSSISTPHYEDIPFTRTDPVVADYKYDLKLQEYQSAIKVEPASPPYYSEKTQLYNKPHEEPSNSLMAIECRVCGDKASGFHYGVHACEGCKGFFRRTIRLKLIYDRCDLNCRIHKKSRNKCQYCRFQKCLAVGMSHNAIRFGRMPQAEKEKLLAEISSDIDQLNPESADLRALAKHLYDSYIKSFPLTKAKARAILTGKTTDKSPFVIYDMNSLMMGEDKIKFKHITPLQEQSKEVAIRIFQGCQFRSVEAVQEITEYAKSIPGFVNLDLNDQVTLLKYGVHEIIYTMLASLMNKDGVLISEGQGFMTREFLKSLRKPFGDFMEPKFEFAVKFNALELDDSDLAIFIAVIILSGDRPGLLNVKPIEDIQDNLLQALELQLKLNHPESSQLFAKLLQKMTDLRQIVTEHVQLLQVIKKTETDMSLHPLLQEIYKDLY
# How it was run: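 Agonist activity was taken from a beta-lactamase reporter (FRET substrate, 1 h at room temperature) in HEK293H cells carrying a PPARg UAS-bla construct. Compounds in DMSO were incubated 17 h at 37C after a 5 h cell pre-incubation.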
# [5] = target: Peroxisome proliferator-activated receptor gamma (Homo sapiens) (UniProt P37231); assay: qHTS assay to identify small molecule antagonists of the peroxisome proliferator-activated receptor gamma (PPARg) signaling pathway (AID 743191; calls by dose curve; also: nearly all actives have a fitted effect of over 30% in size; also: potency is read from the fitted curve at half-maximal effect)
# How it was run: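 GeneBLAzer PPARg UAS-bla HEK293H cells carrying a UAS-driven beta-lactamase reporter were plated at 3000 cells/well, preincubated 5 h at 37C, then given compound for 17 h at 37C; LiveBLAzer B/G FRET substrate was read after 1 h at room temperature.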
# [6] = qHTS assay to identify small molecule antagonists of the peroxisome proliferator-activated receptor gamma (PPARg) signaling pathway - cell viability counter screen (AID 743194); conditions: Potency: co-treated with 50 nM rosiglitazone unless noted; also: nearly all actives have a fitted effect of over 55% in size; also: potency is read from the fitted curve at half-maximal effect
# How it was run: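 PPARg-UAS-bla HEK293H cells were plated, rested 5 h at 37 C, then treated with compounds plus rosiglitazone (50 nM final) for 17 h at 37 C; viability was then read by CellTiter-Glo luminescence after 30 min at room temperature.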
# [7] = qHTS assay for small molecule agonists of the antioxidant response element (ARE) signaling pathway - cell viability counter screen (AID 743203; calls by dose curve; also: nearly all actives have a fitted effect of over 55% in size; also: potency is read from the fitted curve at half-maximal effect)
# How it was run: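 Viability counter screen: CellTiter-Glo luminescence, read after 30 min at room temperature, in ARE-bla HepG2 wells. Compound exposure lasted 16 h at 37C/5% CO2, following a 5 h pre-incubation of the cells after plating.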
# [8] = qHTS assay to identify small molecule agonists of the peroxisome proliferator-activated receptor delta (PPARd) signaling pathway - cell viability counter screen (AID 743211); also: nearly all actives have a fitted effect of over 55% in size; also: potency is read from the fitted curve at half-maximal effect
# How it was run: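 Counter screen for cytotoxicity run in parallel with the PPARd reporter screen. Beta-lactamase reporter HEK293H cells exposed to compounds 17 h; ATP-based CellTiter-Glo luminescence quantified viability.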
# [9] = qHTS assay to identify small molecule antagonists of the peroxisome proliferator-activated receptor delta (PPARd) signaling pathway - cell viability counter screen (AID 743213); also: nearly all actives have a fitted effect of over 50% in size; also: potency is read from the fitted curve at half-maximal effect
# How it was run: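 In this counter screen, HEK293H cells carrying a UAS-beta-lactamase reporter are co-treated with test compounds and 300 nM L165041 (final) for 17 h at 37 C; cell viability is quantified by CellTiter-Glo luminescence.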
# [10] = qHTS assay to identify small molecule agonists of the farnesoid-X-receptor (FXR) signaling pathway - cell viability counter screen (AID 743218); also: nearly all actives have a fitted effect of over 45% in size; also: potency is read from the fitted curve at half-maximal effect
# How it was run: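 Viability counter screen in the same wells: CellTiter-Glo luminescence, 30 min room-temperature incubation, measured after the beta-lactamase read. Cells were GeneBLAzer FXR-UAS-bla HEK 293T, compound-treated 16 h at 37C.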
# [11] = qHTS assay to identify small molecule antagonists of the farnesoid-X-receptor (FXR) signaling pathway - cell viability counter screen (AID 743221; active = well fitted cell-killing curve with a large enough effect in the repeat runs, not every such curve was filed as active; also: nearly all actives have a fitted effect of over 50% in size; also: potency is read from the fitted curve at half-maximal effect)
# How it was run: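 Multiplexed counter screen: viability of FXR-bla HEK 293T cells under agonist stimulation by chenodeoxycholic acid (50 uM, final) and test compound for 16 h at 37 C, measured by CellTiter-Glo luminescence in the reporter wells.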
# [12] = target: Vitamin D3 receptor (Homo sapiens) (UniProt P11473); assay: qHTS assay to identify small molecule agonists of the vitamin D receptor (VDR) signaling pathway (AID 743222; calls by dose curve)
# Sequence of Vitamin D3 receptor (Homo sapiens) (P11473 whole entry, looked up): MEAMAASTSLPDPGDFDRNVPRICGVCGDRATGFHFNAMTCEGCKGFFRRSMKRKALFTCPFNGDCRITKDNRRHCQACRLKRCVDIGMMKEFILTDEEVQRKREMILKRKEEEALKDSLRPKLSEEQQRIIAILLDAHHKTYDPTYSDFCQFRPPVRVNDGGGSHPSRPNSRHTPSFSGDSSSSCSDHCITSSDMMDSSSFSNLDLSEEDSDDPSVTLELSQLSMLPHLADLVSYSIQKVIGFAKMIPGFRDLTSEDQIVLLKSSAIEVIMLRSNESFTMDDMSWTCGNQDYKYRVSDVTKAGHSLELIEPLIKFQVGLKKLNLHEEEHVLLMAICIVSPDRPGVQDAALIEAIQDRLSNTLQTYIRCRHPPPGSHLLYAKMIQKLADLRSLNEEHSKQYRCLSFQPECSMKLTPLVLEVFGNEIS
# How it was run: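 Agonist mode, beta-lactamase reporter: fluorescence from LiveBLAzer B/G FRET substrate (2 h, room temperature) read after 16 h compound treatment at 37 C of VDR-bla cells, which were pre-incubated 4 h after seeding.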
# [13] = target: Vitamin D3 receptor (Homo sapiens) (UniProt P11473); assay: qHTS assay to identify small molecule antagonists of the vitamin D receptor (VDR) signaling pathway (AID 743223; active = well fitted inhibition curve with a large enough effect in the signal ratio in the repeat runs, not every such curve was filed as active; the % refers to the signal ratio; also: potency is read from the fitted curve at half-maximal effect)
# How it was run: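 Cells carrying a VDR-driven beta-lactamase reporter (VDR-bla) were co-treated with compound and 3 nM final 1alpha,25-dihydroxyvitamin D3 for 16 h at 37C; reporter activity was measured as FRET substrate fluorescence after 2 h at room temperature.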
# [14] = qHTS assay for small molecule agonists of the antioxidant response element (ARE) signaling pathway (AID 743202; active = well fitted activation curve with a large enough effect in the signal ratio in the repeat runs, not every such curve was filed as active; the % refers to the signal ratio)
# How it was run: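 Following a 16 h, 37 C exposure of reporter HepG2 cells (ARE-driven beta-lactamase, 2,000 cells/well) to compounds, FRET substrate was applied for 2 h at room temperature and fluorescence intensity recorded.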
# [15] = qHTS assay for small molecule activators of the heat shock response signaling pathway - cell viability counter screen (AID 743209); also: nearly all actives have a fitted effect of over 50% in size
# How it was run: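 Cytotoxicity counter screen run in the same wells as the heat-shock bla reporter assay: HeLa HSE-bla cells, 5 h compound exposure at 37 C, viability read by CellTiter-Glo luminescence.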
# [16] = qHTS assay for small molecule activators of the heat shock response signaling pathway (AID 743210; active = well fitted activation curve with a large enough effect in the signal ratio in the repeat runs, with a control signal flat, not every such curve was filed as active; the % refers to the signal ratio; also: series mostly up to about 63 µM)
# How it was run: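 Heat shock element–beta-lactamase HeLa reporter cells; qHTS with compounds for 5 h at 37 C; detection by FRET substrate fluorescence after 2.5 h at RT.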
# [17] = target: Bile acid receptor (Homo sapiens) (UniProt Q96RI1); assay: qHTS assay to identify small molecule antagonists of the farnesoid-X-receptor (FXR) signaling pathway (AID 743217; active = well fitted inhibition curve with a large enough effect in the signal ratio in the repeat runs, not every such curve was filed as active; the % refers to the signal ratio)
# Sequence of Bile acid receptor (Homo sapiens) (Q96RI1 whole entry, looked up): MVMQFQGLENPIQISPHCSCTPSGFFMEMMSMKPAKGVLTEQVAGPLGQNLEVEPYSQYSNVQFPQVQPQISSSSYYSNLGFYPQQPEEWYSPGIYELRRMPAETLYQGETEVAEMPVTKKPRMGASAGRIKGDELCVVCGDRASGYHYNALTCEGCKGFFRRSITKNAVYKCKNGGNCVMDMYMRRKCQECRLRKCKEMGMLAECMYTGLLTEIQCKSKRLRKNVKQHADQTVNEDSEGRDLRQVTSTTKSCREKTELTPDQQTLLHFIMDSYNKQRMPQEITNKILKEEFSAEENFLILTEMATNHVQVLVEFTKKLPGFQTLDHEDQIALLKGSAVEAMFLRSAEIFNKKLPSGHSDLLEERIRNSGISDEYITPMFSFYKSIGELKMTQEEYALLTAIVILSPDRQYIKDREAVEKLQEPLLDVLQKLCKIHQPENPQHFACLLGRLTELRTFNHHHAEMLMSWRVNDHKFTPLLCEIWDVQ
# How it was run: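 Antagonist mode: chenodeoxycholic acid at 50 uM final stimulates a UAS-driven beta-lactamase reporter in HEK 293T FXR-bla cells during 16 h, 37C compound exposure. Read-out is FRET substrate fluorescence after 2 h at room temperature.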
# [18] = target: Bile acid receptor (Homo sapiens) (UniProt Q96RI1); assay: qHTS assay to identify small molecule agonists of the farnesoid-X-receptor (FXR) signaling pathway (AID 743220; active = well fitted activation curve with a large enough effect in the signal ratio in the repeat runs, not every such curve was filed as active; the % refers to the signal ratio)
# How it was run: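 FXR-UAS-bla HEK 293T cells carrying a UAS-driven beta-lactamase reporter were plated for 5 h at 37C/5% CO2, then exposed to DMSO-dissolved Tox21 10K compounds for 16 h at 37C. A LiveBLAzer B/G FRET substrate was loaded for 2 h at room temperature before fluorescence reading.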
# [19] = target: Peroxisome proliferator-activated receptor delta (Homo sapiens) (UniProt Q03181); assay: qHTS assay to identify small molecule agonists of the peroxisome proliferator-activated receptor delta (PPARd) signaling pathway (AID 743212; calls by dose curve)
# Sequence of Peroxisome proliferator-activated receptor delta (Homo sapiens) (Q03181 whole entry, looked up): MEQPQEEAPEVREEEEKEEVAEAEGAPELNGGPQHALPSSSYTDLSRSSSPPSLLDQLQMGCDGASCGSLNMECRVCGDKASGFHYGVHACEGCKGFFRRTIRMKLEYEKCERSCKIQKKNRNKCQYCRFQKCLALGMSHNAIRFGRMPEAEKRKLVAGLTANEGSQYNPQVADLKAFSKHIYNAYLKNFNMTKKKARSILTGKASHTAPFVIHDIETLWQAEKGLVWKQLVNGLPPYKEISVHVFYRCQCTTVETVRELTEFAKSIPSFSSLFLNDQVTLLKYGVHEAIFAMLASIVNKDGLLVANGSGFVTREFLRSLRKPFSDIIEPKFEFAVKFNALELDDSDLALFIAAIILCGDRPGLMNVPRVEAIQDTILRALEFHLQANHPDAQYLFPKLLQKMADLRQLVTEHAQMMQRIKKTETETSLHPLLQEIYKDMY
# How it was run: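 Beta-lactamase reporter read by fluorescence (LiveBLAzer B/G FRET, 2 h, room temperature). Test agents, in DMSO, incubated at 37 C with PPARd-bla HEK293H cells.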
# [20] = target: Peroxisome proliferator-activated receptor delta (Homo sapiens) (UniProt Q03181); assay: qHTS assay to identify small molecule antagonists of the peroxisome proliferator-activated receptor delta (PPARd) signaling pathway (AID 743215; active = well fitted inhibition curve with a large enough effect in the signal ratio in the repeat runs, not every such curve was filed as active; the % refers to the signal ratio;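 also: cells stimulated with agonist L165041 at 300 nM final during compound exposure; series mostly up to about 62 µM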)
# How it was run: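 Agonist L165041 (300 nM final) added with compound to PPARd-bla HEK293H UAS-bla reporter cells; 17 h incubation at 37 C. Read-out: LiveBLAzer FRET substrate, 2 h at room temperature, fluorescence intensity.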
Compound,Potency [1],Potency [2],Potency [3],Potency [4],Potency [5],Potency [6],Potency [7],Potency [8],Potency [9],Potency [10],Potency [11],outcome [12],Potency [13],Potency [14],Potency [15],Potency [16],Potency [17],Potency [18],Potency [19],Potency [20]
c1cnc2c(c1)ccc1cccnc12,5.5 µM (active),55 µM (active) and 54.5 µM (active) and inactive,inactive,inactive,1.56 µM (active),1.23 µM (active),5.45 µM (active),698 nM (active) and 1.95 µM (active) and 692 nM (active),0.389 µM (active),inactive and 1.55 µM (active),24.8 µM (active) and 776 nM (active) and 174 nM (active),inactive,3.89 µM (active),,,,,,,
COc1ccccc1[N+](=O)[O-],inactive,inactive,inactive,,,inactive,inactive,inactive,inactive,inactive,inactive,inactive,inactive,inactive,inactive,inactive,inactive,inactive,,
Cc1ccc([N+](=O)[O-])cc1N,inactive,61 µM (active),inactive,inactive,inactive,inactive,inactive,inactive,inactive,inactive,inactive,inactive,inactive,inactive,inactive,inactive,inactive,inactive,inactive,inactive
Cc1cc(C)cc(O)c1,inactive,inactive,inactive,inactive,,inactive,inactive,inactive,inactive,inactive,inactive,inactive,inactive,inactive,inactive,inactive,,,,inactive
COc1ccc([C@@H]2CC(=O)c3c(O)cc(O[C@@H]4O[C@H](CO[C@@H]5O[C@@H](C)[C@H](O)[C@@H](O)[C@H]5O)[C@@H](O)[C@H](O)[C@H]4O)cc3O2)cc1OC,inactive,inactive,inactive,inactive,inactive,inactive,inactive,inactive,inactive,inactive,inactive,inactive,inactive,inactive,inactive,inactive,inactive,inactive,,
NC(=O)NC(N)=O,inactive,inactive,inactive,inactive,inactive,,inactive,inactive,inactive,inactive,inactive,,,inactive,,inactive,,,,inactive
O=C(Cl)c1ccc(C(=O)Cl)cc1,inactive,inactive,inactive,inactive,inactive,inactive,inactive,inactive,inactive,inactive,inactive,inactive,inactive,inactive,inactive,inactive,,,,inactive
COc1c(Cl)ccc(Cl)c1C(=O)O,inactive,inactive,inactive,inactive,inactive,inactive,inactive,inactive,inactive,inactive,inactive,inactive,inactive,inactive,inactive,inactive,,,,inactive
